# Data: ChEMBL document CHEMBL3433997, “St. Jude Leishmania screening dataset” (2016)
# How the values were obtained:
# Type in all cases: functional
# [1] = target: Solute carrier family 2, facilitated glucose transporter member 1 (Homo sapiens) (UniProt P11166); test: ST_JUDE_LEISH: Cytotoxicity at 2uM final concentration against transgenic Leishmania Mexicana promastigotes LmGLUT1 that are glucose transport deficient and complemented with the human glucose transporter GLUT1. Activity is measured by DNA content using SYBR green in vitro
# [2] = target: Hexose transporter 1 (Plasmodium falciparum) (UniProt O97467); test: ST_JUDE_LEISH: Cytotoxicity at 2uM final concentration against transgenic Leishmania Mexicana promastigotes LmPfHT that are glucose transport deficient and complemented with the Plasmodium falciparum hexose transporter. Activity is measured by DNA content using SYBR green in vitro
# [3] = target: Glucose transporter (Leishmania mexicana) (UniProt O61059); test: ST_JUDE_LEISH: Cytotoxicity at 2uM final concentration against transgenic Leishmania Mexicana promastigotes LmGT2 that are glucose transport deficient and complemented with the L. Mexicana glucose transporter 2. Activity is measured by DNA content using SYBR green in vitro
# Sequence of Solute carrier family 2, facilitated glucose transporter member 1 (Homo sapiens) (P11166 whole entry): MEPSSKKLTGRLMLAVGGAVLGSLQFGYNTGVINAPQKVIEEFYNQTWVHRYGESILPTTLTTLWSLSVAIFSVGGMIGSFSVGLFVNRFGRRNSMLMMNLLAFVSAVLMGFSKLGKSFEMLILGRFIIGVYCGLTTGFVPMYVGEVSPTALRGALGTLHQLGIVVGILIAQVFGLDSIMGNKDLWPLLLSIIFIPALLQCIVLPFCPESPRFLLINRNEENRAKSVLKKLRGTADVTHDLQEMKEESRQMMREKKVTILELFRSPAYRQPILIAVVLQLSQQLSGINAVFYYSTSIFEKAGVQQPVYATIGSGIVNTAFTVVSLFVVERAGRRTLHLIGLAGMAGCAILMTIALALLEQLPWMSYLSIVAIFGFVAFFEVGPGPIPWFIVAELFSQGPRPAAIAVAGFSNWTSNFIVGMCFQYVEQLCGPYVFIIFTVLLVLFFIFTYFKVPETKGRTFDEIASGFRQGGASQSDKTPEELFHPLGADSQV
Compound,inhibition [1] [%],inhibition [2] [%],inhibition [3] [%]
Nc1nccc2ccc(-c3cccc(O)c3)cc12,7.38,6.21,4.01
Cn1cncc1C(=O)Nc1cccc(-c2ccc(-c3nc4cc(F)ccc4[nH]3)cc2)c1,0,-0.68,3.3
Cc1ccc(N)cc1-c1nc(NC2CC(C)(C)NC(C)(C)C2)nc2c1ccc(=O)n2-c1c(F)cccc1F,0.73,1.28,2.03
CC(=O)Nc1ccc(COc2ccc(Nc3ccnc4cc(-c5ccccn5)ccc34)cc2)cc1,3.41,1.28,1.17
O=C(NCCc1ccccc1)N(Cc1ccccc1-c1cccc(CNCc2ccc3c(c2)OCO3)c1)C1CCN(Cc2ccccc2)CC1,3.72,4.3,3.13
Cc1ccc(CNC(=O)[C@H](Cc2ccccc2)Nc2cc(C)nc(NCC3CCCCC3)n2)cc1,3.25,4.57,0.14
O=c1cc(NCCCNCc2cccc(OC(F)(F)F)c2)[nH]c2ccccc12,2.97,-3.41,4.57
Cc1cc(OCCCn2ccnc2)ccc1-c1csc(/N=C(\N)NCc2ccccc2)n1,8.57,5.79,6.56
CCC(CC)CN1C(=O)C(c2ccccc2)(c2ccccc2)N=C1N,6.55,5.61,6.88
Fc1cccc2sc(Nc3nc(-c4ccccn4)cs3)nc12,1.42,0.63,-5.6
CCN(CC)CCCC(C)N=c1cc(C=Cc2ccccc2Cl)[nH]c2cc(Cl)ccc12 (stereo unspecified),3.06,3.03,1.56
O=C(c1cccc(-c2cccc(-c3nc4ccccc4[nH]3)c2)c1)N1CCCCC1CN1CCC(O)C1 (stereo unspecified),0.33,0.78,0.03
